These results are taken from PubChem BioAssay.

Calls of active or inactive are those of the source.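 The calls were made as follows, unless noted: active = viability at or below 10% of carrier control in both of two separate runs; inconclusive = viability at or below 10% in only one of the two runs; inactive = the rest.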

The target of one assay is Receptor tyrosine-protein kinase erbB-2 (Homo sapiens) (UniProt P04626). As to the kind of experiment: reducers of endogenous Her2 protein level, primary screen, SKBR3 breast tumor cells, AlphaScreen, ATP viability (AID 461;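 active = Her2 level under about 52% in both replicate screens, with viability over 70% of control, limit read from the data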;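 also: lower value means less Her2 protein in the cells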). Conditions: 18-24 h, at 10 µM, stronger effect = lower value.
Sequence of Receptor tyrosine-protein kinase erbB-2 (Homo sapiens) (P04626 whole entry, looked up): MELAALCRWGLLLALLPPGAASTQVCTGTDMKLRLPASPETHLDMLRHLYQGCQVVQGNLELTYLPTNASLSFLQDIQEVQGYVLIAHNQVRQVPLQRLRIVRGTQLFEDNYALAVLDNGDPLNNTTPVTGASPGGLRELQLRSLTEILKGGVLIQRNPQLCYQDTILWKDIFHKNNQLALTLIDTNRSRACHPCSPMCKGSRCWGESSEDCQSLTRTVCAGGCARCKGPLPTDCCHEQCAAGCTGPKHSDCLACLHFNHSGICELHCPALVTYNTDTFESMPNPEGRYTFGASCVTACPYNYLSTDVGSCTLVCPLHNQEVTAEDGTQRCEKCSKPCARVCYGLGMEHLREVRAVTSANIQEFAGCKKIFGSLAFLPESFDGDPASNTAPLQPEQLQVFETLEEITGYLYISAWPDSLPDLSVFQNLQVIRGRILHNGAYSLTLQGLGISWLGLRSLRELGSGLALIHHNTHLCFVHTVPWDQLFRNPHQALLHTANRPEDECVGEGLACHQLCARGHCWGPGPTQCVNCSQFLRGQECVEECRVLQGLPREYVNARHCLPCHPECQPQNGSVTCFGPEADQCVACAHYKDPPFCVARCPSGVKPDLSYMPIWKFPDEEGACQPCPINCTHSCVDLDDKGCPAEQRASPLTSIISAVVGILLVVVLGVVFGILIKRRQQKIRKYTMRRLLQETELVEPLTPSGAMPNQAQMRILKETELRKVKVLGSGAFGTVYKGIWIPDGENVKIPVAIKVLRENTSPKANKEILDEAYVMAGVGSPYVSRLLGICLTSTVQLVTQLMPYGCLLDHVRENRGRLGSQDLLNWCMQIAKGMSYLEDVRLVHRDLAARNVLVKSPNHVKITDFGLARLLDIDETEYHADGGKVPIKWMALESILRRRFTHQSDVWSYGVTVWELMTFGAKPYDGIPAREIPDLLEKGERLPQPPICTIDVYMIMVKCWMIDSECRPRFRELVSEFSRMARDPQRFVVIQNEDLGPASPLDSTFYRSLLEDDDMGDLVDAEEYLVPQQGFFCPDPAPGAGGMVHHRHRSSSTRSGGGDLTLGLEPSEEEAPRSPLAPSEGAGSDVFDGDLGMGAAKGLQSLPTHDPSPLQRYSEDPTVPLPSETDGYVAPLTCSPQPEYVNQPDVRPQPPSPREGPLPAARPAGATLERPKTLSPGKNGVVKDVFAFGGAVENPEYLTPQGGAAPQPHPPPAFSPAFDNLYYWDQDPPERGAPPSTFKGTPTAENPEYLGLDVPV
For the compound `COc1ccccc1-n1c(=O)[nH]c2c(C(N)=O)nc(CC(C)C)nc21`, the Her2 level was 109% (inactive). Still for that read-out and setting: the result for `Cc1ccccc1-c1nc(CN2CCC(C(=O)N3CCC(C(N)=O)CC3)CC2)c(C)o1` reads 104% (inactive); that for `CCCCN(CC)CCCNC(=O)c1cc2c(=O)n(C)c3ccccc3c2n1C`, 77% (inactive); that for `Cc1nn(-c2ccc(F)cc2)c2c1cc(C#N)c1nc3ccccc3n12`, 81% (inactive). On the same count and under the same terms, the result for `CCCn1c(OC)nc2c1c(=O)n(C)c(=O)n2C` reads 88.5% (inactive). Still for that read-out and setting: the figure for `CCOC(=O)Cc1ccc(NS(=O)(=O)c2ccc(SC)cc2)cc1` is 88% (inactive); for `CC(C)Sc1nc2c(c(=O)n1-c1ccc(F)cc1)SCC2` it is 124% (inactive); for `COc1cccc(C2CC(c3c(Cl)cccc3Cl)n3nc(N)nc3N2)c1` (centres undefined) it is 104% (inactive). With `Cc1cccc(OCCNC(=O)c2ncn[nH]2)c1`, the Her2 level is 108% (inactive). Same read-out and setting: the result for `COc1ccc(S(=O)(=O)N2CCN(c3ccc(C)cc3C)CC2)cc1OC` reads 93.5% (inactive); that for `CS(=O)(=O)NCCSCc1c(F)cccc1Cl`, 107% (inactive). Same read-out and setting: the figure for `CC(C)CCNC(=O)Cn1c(NCCC(C)C)nc2c1c(=O)n(C)c(=O)n2C` is 118% (inactive); for `CCOC(=O)N1CCC(NC(=O)C2CCCN(C(=O)c3cc4sccc4n3C)C2)CC1` (centres undefined) it is 114% (inactive); for `CCOC(=O)N1CCC(NC(=O)c2cc(C(=O)NC3CCCC3)ccc2CO)CC1` it is 104% (inactive).

Tested on in the next assay: not listed separately
In words: SK-BR-3 cell growth inhibitors, pilot screen, 24 h, human (AID 572).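 Also: compound exposure lasted between 18 and 24 h rather than exactly 24 h; 100% = carrier-treated control wells.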 Conditions: SK-BR-3 viability, CellTiter-Glo luminescence, at 10 µM, stronger effect = lower value.
As to `CCOC(=O)C1CCN(C(=O)CN(c2ccc(Cl)c(C(F)(F)F)c2)S(C)(=O)=O)CC1`, the viability is 112% (inactive).

As for `CCOc1ccccc1C(=O)Nc1cc(=O)n(C)c(=O)n1C`, the viability was 89.5% (inactive).

For `Cc1ccc(-c2cc3nc4c(c(=O)n3[nH]2)CCCC4)cc1`, the viability is 105% (inactive). Same read-out and setting: the result for `CCOC(=O)C(C)Sc1nnc(Cc2cc(=O)[nH]c(=O)[nH]2)n1-c1ccc(Cl)cc1` (centres undefined) reads 92.5% (inactive).

As for `c1nc(NCC2CCCO2)c2[nH]cnc2n1` (centres undefined), the viability was 83.5% (inactive). On the same count and under the same terms, the figure for `O=C(Nc1ccc(Cl)cn1)c1cccnc1` is 104% (inactive). Consider `O=C1c2ccccc2C(=O)N1C/C=C/CN1C(=O)c2ccccc2C1=O`, for which the viability was 85% (inactive). Same read-out and setting: the figure for `O=c1oc2c3c4c(cc2cc1-c1nc2ccccc2[nH]1)CCCN4CCC3` is 79.5% (inactive). For `CCCCC(=O)NCCc1cc2c(C)ccc(C)c2[nH]c1=O`, the viability is 101% (inactive). On the same count and under the same terms, the figure for `O=C(NCc1ccc(F)cc1)c1cc2ccccn2n1` is 84% (inactive); for `COc1cccc(C2C3=C(N=C4SCC(=O)N42)c2ccccc2CC3)c1OC` (centres undefined) it is 103% (inactive); for `CCOC(=O)N1CCC(c2cc(=O)n3[nH]c(C)c(-c4ccc(F)cc4)c3n2)CC1` it is 67% (inactive). The same measure, in the same setting: the figure for `C=CCn1c(=O)n(CCOC)c(=O)c2sc3ccccc3c21` is 85% (inactive).

As to `Cc1ccc2cc(CCNC(=O)C(C)C)c(=O)[nH]c2c1C`, the viability is 87.5% (inactive).

As to `COc1ccc(S(=O)(=O)N2CCCC2C(=O)Nc2ccc(O)cc2)cc1` (centres undefined), the viability was 93.5% (inactive). Still for that read-out and setting: the figure for `Cc1cccc(-n2ncc3c(NCc4cccnc4)ncnc32)c1` is 95.5% (inactive). On the same count and under the same terms, the figure for `COc1cccc(NC(=O)C2CCCN(S(=O)(=O)c3cccc4cccnc34)C2)c1` (centres undefined) is 106% (inactive); for `CCc1nnc(NC(=O)COC(=O)CN2C(=O)c3ccccc3C2=O)s1` it is 104% (inactive); for `O=C(C1CCN(c2nnc(-n3cccc3)s2)CC1)N1CCc2ccccc2C1` it is 88% (inactive). On to `Cc1c(C(=O)NC2CC2)oc2ccc(S(=O)(=O)N3CCCCCC3)cc12`, for which the viability was 81.5% (inactive). Turning to `Cc1sc2nc(SCC(=O)NCCO)n(C)c(=O)c2c1C`, the viability is 91% (inactive). The same measure, in the same setting: the result for `S=c1[nH]nc(-c2ccccc2)n1C1C=CCCC1` (centres undefined) reads 95.5% (inactive). Same read-out and setting: the figure for `c1ccc(N2CCN(Cc3cn4cccnc4n3)CC2)cc1` is 98% (inactive). On the same count and under the same terms, the figure for `CCCCc1ccc(NC(=O)C2CCCO2)cc1` (centres undefined) is 92% (inactive). As to `Cc1[nH]c2ccccc2c(=O)c1CN1CCCCC1`, the viability is 99% (inactive).

In the case of `Cc1ccccc1-n1c(Cn2c(=O)sc3ccccc32)nnc1SCC(=O)N1CCCC1`, the viability was 109% (inactive). On the same count and under the same terms, the result for `COc1ccccc1-n1c(=O)[nH]c2c(C(N)=O)nc(CC(C)C)nc21` reads 81% (inactive); that for `Cc1ccccc1-c1nc(CN2CCC(C(=O)N3CCC(C(N)=O)CC3)CC2)c(C)o1`, 108% (inactive); that for `CCCCN(CC)CCCNC(=O)c1cc2c(=O)n(C)c3ccccc3c2n1C`, 76% (inactive). On the same count and under the same terms, the figure for `Cc1nn(-c2ccc(F)cc2)c2c1cc(C#N)c1nc3ccccc3n12` is 102% (inactive); for `CCCn1c(OC)nc2c1c(=O)n(C)c(=O)n2C` it is 89.5% (inactive); for `CCOC(=O)Cc1ccc(NS(=O)(=O)c2ccc(SC)cc2)cc1` it is 89% (inactive). Same read-out and setting: the figure for `CC(C)Sc1nc2c(c(=O)n1-c1ccc(F)cc1)SCC2` is 114% (inactive); for `COc1cccc(C2CC(c3c(Cl)cccc3Cl)n3nc(N)nc3N2)c1` (centres undefined) it is 97% (inactive). `Cc1cccc(OCCNC(=O)c2ncn[nH]2)c1`: the viability was 100% (inactive). Same read-out and setting: the result for `COc1ccc(S(=O)(=O)N2CCN(c3ccc(C)cc3C)CC2)cc1OC` reads 94.5% (inactive). Still for that read-out and setting: the result for `CS(=O)(=O)NCCSCc1c(F)cccc1Cl` reads 89.5% (inactive); that for `CC(C)CCNC(=O)Cn1c(NCCC(C)C)nc2c1c(=O)n(C)c(=O)n2C`, 121% (inactive); that for `CCOC(=O)N1CCC(NC(=O)C2CCCN(C(=O)c3cc4sccc4n3C)C2)CC1` (centres undefined), 113% (inactive). Same read-out and setting: the figure for `CCOC(=O)N1CCC(NC(=O)c2cc(C(=O)NC3CCCC3)ccc2CO)CC1` is 97.5% (inactive).
